Results as given in the supplement of paper PMC7411054.
Where a name gives a salt, the structure may show the parent alone.

test system: A549-TUBA1B-RELA; test: phenotypically active (imaging signature differs from DMSO and reproducible) at any of 0.3-9 uM (binary (1 = active, 0 = inactive)); higher = active; settings: treatment time: 24 h
Outline: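 Two criteria together defined phenotypic activity: deviation and reproducibility. Deviation meant ≥3 of 4 wells beyond the 95th percentile of Euclidean distances in solvent control wells, and reproducibility meant a median replicate Pearson correlation above the 95th percentile of non-replicates. Wells had been treated for 24 h at 0.3, 1, 3 or 9 µM in fifteen gene-edited A549, HepG2 and WPMY1 reporter lines before live imaging.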

Structure (SMILES) | phenotypically active
CC/C(=C(\CC)c1ccc(O)c(CN(CC)CC)c1)c1ccc(O)c(CN(CC)CC)c1 | 1 (active)
CNCCC(Oc1ccc(C(F)(F)F)cc1)c1ccccc1 (centres undefined) [fluoxetine] | 1 (active)
Cn1cc(C2=C(c3ccc(Cl)cc3Cl)C(=O)NC2=O)c2ccccc21 | 1 (active)
CC(C)COCC(CN(Cc1ccccc1)c1ccccc1)N1CCCC1 (centres undefined) [bepridil] | 1 (active)
COc1cc(OC)c2cc(-c3ccncc3)cnc2c1 [DMPQ dihydrochloride] | 0 (inactive)
O=C(NOCC1CC1)c1ccc(F)c(F)c1Nc1ccc(I)cc1Cl | 1 (active)
Cn1cc(CCn2cnc(-c3cnn(C)c3)c2-c2ccc(C#N)cc2)cn1 | 0 (inactive)
COc1ccc(CCNCc2ccc(OCc3ccc(Cl)nc3)c(OC)c2)cc1OC [SBE 13 hydrochloride] | 1 (active)
O=C(O)Cc1cccc(OCCCN(Cc2cccc(C(F)(F)F)c2Cl)CC(c2ccccc2)c2ccccc2)c1 [GW 3965 hydrochloride] | 0 (inactive)
N#C/C(=C(/N)Sc1ccc(N)cc1)c1ccccc1C(F)(F)F | 0 (inactive)
CCOP(=O)(OCC)C(=Cc1cc(C(C)(C)C)c(O)c(C(C)(C)C)c1)P(=O)(OCC)OCC | 0 (inactive)
O=C([C@H](Cc1cccc(C(F)(F)F)c1)NS(=O)(=O)c1cc(F)c2c(c1)CCNC2)N1CCCC1 [(S)-PFI 2 hydrochloride] | 0 (inactive)
Cc1noc(C)c1Cn1cc(C#N)c2cc(Oc3ccc(NC(=O)[C@@H]4CCCN4)cc3)ccc21 | 1 (active)
CCCS(=O)(=O)Nc1ccc(F)c(C(=O)c2c[nH]c3ncc(Cl)cc23)c1F | 1 (active)
COc1c(C=O)c(O)cc2c1C(=O)c1ccccc1C2=O [Damnacanthal] | 0 (inactive)
COc1ccc(CNC(=O)Nc2ncc([N+](=O)[O-])s2)cc1 | 1 (active)
CC(C)(C)c1ccc2cc(C#N)c(C#N)cc2c1 | 0 (inactive)
C[C@H]1Oc2cc(cnc2N)-c2c(nn(C)c2C#N)CN(C)C(=O)c2ccc(F)cc21 | 1 (active)
CC(C)OC(=O)c1cc2c(OCC(O)CNC(C)(C)C)cccc2[nH]1 (centres undefined) | 1 (active)
COc1ccccc1OCCNCC(O)COc1cccc2[nH]c3ccccc3c12 (centres undefined) [Carvedilol] | 1 (active)

Structure (SMILES) | phenotypically active
CCCCOc1cc(C(=O)NCCN(CC)CC)c2ccccc2n1 [cinchocaine] | 1 (active)
O=S(=O)(c1cccc2cnccc12)N1CCCNCC1 [fasudil] | 1 (active)
Clc1ccccc1C(c1ccccc1)(c1ccccc1)n1ccnc1 [Clotrimazole] | 0 (inactive)
CSc1ccc2c(c1)N(CCC1CCCCN1C)c1ccccc1S2 (centres undefined) [thioridazine] | 1 (active)
CCCNCC(O)COc1ccccc1C(=O)CCc1ccccc1 (centres undefined) [propafenone] | 1 (active)
O=C(O)[C@@H]1[C@H]2C[C@H]3c4[nH]c5ccccc5c4CCN3C[C@@H]2CC[C@@H]1O [Yohimbinic acid monohydrate] | 1 (active)
COc1cc(N2CCC(N)CC2)ccc1Nc1ncc(Cl)c(-c2c[nH]c3ccccc23)n1 | 1 (active)
COc1cc2ncnc(Nc3ccc(Cl)cc3F)c2cc1OC | 1 (active)
Cc1noc(C)c1-c1ccc2c(c1)nc(CCc1ccc(OCCCN(C)C)cc1)n2CCN1CCOCC1 | 1 (active)
Cc1ccc(NC(=O)c2cccc(N(C)C)c2)cc1NC(=O)c1ccc(O)cc1 | 1 (active)
Cc1cc(Nc2ccc(NC(=O)c3ccc(Nc4ccnc5ccccc45)cc3)cc2)nc(N)n1 | 1 (active)
Cc1ccc(NC2=CC(=O)c3sc(C)nc3C2=O)cc1 [Ryuvidine] | 1 (active)
C[C@]1(O)C[C@@H](c2nc(-c3ccc4ccc(-c5ccccc5)nc4c3)c3c(N)nccn32)C1 [linsitinib] | 1 (active)
COc1cc2c(cc1OCCCN1CCCC1)N=C(N)C21CCC1 | 1 (active)
O=C(O)C[C@H](O)C[C@H](O)/C=C/c1c(C2CC2)nc2ccccc2c1-c1ccc(F)cc1 [Pitavastatin calcium] | 0 (inactive)
CC#CC(=O)N1CCC[C@H]1c1nc(-c2ccc(C(=O)Nc3ccccn3)cc2)c2c(N)nccn12 [acalabrutinib] | 0 (inactive)
NC(=O)c1cccc(-c2cc(Nc3ccc(OC(F)(F)F)cc3)ncn2)c1 | 1 (active)
CN1[C@@H]2CC[C@H]1C[C@@H](OC(c1ccccc1)c1ccccc1)C2 [benztropine] | 1 (active)
NS(=O)(=O)c1nn2cc(-c3ccccc3)nc2s1 | 0 (inactive)
